Laboratory results from PubChem BioAssay (NCATS).
Results filed as inconclusive are left out. Activity calls are given as the source filed them. Unless noted, calls follow the shape of the dose curve; as a rule, active = well fitted curve in the direction sought with a large enough effect; inconclusive = small, poorly fitted or top-dose-only effect, or another doubt; inactive = no such curve, though single readings can be large; an effect the other way counts as inactive or inconclusive.

Legend:
[1] = Nrf2 qHTS screen for inhibitors: Validation (AID 493153; active = well fitted inhibition curve with a large enough effect in the main read-out, with a control signal flat, not every such curve was filed as active); details: Potency: luciferase luminescence; viability change: measured here: cytotoxicity max response
Outline: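 A549 cells carrying ARE-firefly luciferase reporter, 5000 cells/well in 5% FBS OPTI-MEM, treated with compound over a concentration series for 18-24 h at 37 C. Luciferase luminescence gave Nrf2 activity; CellTiter-Fluor fluorescence gave viability.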

[2] = qHTS for Inhibitors of Cell Surface uPA Generation: Validation Assay (AID 493164)
Outline: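 RAW 264.7 cells (4000/well) were plated overnight, then exposed for 18 h at 37 C, 5% CO2 to compounds in a 7-point 1:5 titration (2.45 nM–38.3 uM final). Intracellular ATP was read by ATP-Lite luminescence.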

[3] = target: Peptidyl-prolyl cis-trans isomerase NIMA-interacting 1 (Homo sapiens) (UniProt Q13526); assay: qHTS Validation Assay to Find Inhibitors of Pin1 (AID 504536; active = well fitted inhibition curve with a large enough effect in the polarisation, with a control signal flat, not every such curve was filed as active; the % refers to the polarisation)
Peptidyl-prolyl cis-trans isomerase NIMA-interacting 1 (Homo sapiens), sequence (Q13526 whole entry, looked up): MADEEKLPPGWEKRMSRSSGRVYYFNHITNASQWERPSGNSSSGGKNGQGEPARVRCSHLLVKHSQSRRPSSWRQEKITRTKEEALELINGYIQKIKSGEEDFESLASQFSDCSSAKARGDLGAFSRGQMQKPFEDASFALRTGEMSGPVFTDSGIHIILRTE
Outline: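 Fluorescence polarization competition: compounds (titration) displace HiFluor-488-labeled Pin1-1b peptide from Pin1 (0.3 uM final) in pH 7.5 HEPES buffer with DTT, 10 min at room temperature; %Activity normalized to no-enzyme wells, curves fitted.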

[4] = target: Phosphoglycerate kinase, glycosomal (Trypanosoma brucei brucei) (UniProt P07378); assay: qHTS Validation Assay to Find Inhibitors of Phosphoglycerate Kinase (AID 504547); also: potency is read from the fitted curve at half-maximal effect
Phosphoglycerate kinase, glycosomal (Trypanosoma brucei brucei), sequence (P07378 whole entry, looked up): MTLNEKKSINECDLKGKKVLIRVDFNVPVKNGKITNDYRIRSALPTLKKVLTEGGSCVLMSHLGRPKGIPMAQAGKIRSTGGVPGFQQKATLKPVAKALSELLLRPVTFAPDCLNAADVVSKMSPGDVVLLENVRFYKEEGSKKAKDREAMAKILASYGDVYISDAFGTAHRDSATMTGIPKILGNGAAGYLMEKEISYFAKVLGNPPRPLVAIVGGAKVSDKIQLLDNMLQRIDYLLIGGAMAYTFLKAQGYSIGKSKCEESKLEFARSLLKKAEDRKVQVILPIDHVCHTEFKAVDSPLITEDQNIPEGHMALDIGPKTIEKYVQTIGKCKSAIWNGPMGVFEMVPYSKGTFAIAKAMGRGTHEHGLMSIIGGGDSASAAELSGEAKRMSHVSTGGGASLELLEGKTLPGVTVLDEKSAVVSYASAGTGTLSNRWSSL
Outline: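 Substrate/PGK mix plus compound; reaction started with GAPDH (100nM final) to form 1,3-BPG; 60 min RT; Kinase-Glo Plus 10 min; luminescence. TEA 100mM pH 7.6, MgCl2 5mM, Tween-20 0.01%.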

[5] = target: phosphoglycerate mutase (Leishmania major) (UniProt Q4Q090); assay: qHTS Validation Assay to Find Inhibitors of Phosphoglycerate Mutase (AID 504548); details: Potency: inhibition qHTS; also: series mostly up to about 58 µM
phosphoglycerate mutase (Leishmania major), sequence (Q4Q090 1-553): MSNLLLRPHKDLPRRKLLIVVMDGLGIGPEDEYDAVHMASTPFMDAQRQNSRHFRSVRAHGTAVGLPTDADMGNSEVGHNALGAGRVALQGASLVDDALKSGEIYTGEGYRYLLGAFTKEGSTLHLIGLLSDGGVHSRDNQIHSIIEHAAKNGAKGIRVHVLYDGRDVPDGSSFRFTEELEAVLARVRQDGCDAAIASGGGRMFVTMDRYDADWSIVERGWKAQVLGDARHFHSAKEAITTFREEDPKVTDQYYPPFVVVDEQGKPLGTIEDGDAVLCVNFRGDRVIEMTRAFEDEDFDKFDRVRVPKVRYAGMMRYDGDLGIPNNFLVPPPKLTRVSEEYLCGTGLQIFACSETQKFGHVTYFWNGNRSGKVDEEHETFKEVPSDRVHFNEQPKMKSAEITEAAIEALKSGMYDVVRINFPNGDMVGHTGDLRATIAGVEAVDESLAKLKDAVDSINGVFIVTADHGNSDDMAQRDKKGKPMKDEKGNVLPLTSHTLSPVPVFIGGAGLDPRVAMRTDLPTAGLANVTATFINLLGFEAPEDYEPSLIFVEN
Outline: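 Lm PGAM at 1.25 nM final with substrate in 100 mM TEA pH 7.6, 5 mM MgCl2, 0.01% Tween-20; 45 min at room temperature. Kinase-GloPlus added, 10 min, end-point luminescence read.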

[6] = target: Ubiquitin carboxyl-terminal hydrolase 1 (Homo sapiens) (UniProt O94782); assay: Inhibitors of USP1/UAF1: Pilot qHTS (AID 504865); also: nearly all actives have a fitted effect of over 35% in size; also: potency is read from the fitted curve at half-maximal effect
Ubiquitin carboxyl-terminal hydrolase 1 (Homo sapiens), sequence (O94782 whole entry, looked up): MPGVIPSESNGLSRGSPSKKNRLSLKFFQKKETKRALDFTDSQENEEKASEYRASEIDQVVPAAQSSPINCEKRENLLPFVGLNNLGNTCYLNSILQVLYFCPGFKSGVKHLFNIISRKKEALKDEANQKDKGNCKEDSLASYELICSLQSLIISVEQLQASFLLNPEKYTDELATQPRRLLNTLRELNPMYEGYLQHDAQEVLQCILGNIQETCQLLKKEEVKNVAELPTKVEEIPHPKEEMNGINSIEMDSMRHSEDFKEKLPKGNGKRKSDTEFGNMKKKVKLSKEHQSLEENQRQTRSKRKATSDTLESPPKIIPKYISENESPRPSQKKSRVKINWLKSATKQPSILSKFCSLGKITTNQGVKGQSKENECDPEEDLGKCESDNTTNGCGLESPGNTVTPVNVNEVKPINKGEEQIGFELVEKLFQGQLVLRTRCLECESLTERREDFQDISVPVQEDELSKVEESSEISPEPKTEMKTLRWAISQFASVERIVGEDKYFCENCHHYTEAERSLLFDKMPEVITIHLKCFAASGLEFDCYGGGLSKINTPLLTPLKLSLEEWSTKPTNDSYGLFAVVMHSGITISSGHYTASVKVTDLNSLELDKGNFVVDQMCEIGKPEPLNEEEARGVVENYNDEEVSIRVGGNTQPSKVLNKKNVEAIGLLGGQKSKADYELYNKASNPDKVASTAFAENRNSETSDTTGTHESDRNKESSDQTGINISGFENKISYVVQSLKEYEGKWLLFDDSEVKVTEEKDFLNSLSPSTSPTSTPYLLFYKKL
Outline: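 In 50mM HEPES pH 7.8 containing 0.5mM EDTA, 1mM TCEP, 0.1 mg/ml BSA and 0.01% Tween-20, 1nM USP1/UAF1 is exposed to compound for 15 min, then Ub-Rho (150nM final) is added and fluorescence is read over time.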

[7] = qHTS for Inhibitors of ATXN expression: Validation (AID 588378); also: series mostly up to about 57 µM; nearly all actives have a fitted effect of over 75% in size
Outline: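 Compounds were pinned onto attached HEK293 cells carrying an ATXN2-firefly luciferase construct and incubated 24 hrs at 37 degrees C. Each well then received a fluorescent viability reagent followed by luciferase substrate for end-point luminescence.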

[8] = Validation screen for small molecules that induce DNA re-replication in SW480 colon adenocarcinoma cells (AID 504364)
Outline: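 SW480 cells (250/well) exposed 48 h at 37 C, 5% CO2, then Hoechst-stained 40 min. Nuclear DNA content imaged by fluorescence scanning (405 nm excitation, 500-530 nm emission); re-replication scored as increased nuclei with elevated intensity.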

[9] = qHTS for Inhibitors of ATXN expression: Validation of Cytotoxic Assay (AID 588349)
Outline: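 HEK293 cells treated with titrated compound for 72 hr at 37 degrees C; viability read as intracellular ATP by CellTiter Glo luminescence.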

[10] = target: Galactokinase (Homo sapiens) (UniProt P51570); assay: qHTS Validation Assay for Inhibitors of Human Galactokinase (GALK) (AID 493189)
Galactokinase (Homo sapiens), sequence (P51570 whole entry, looked up): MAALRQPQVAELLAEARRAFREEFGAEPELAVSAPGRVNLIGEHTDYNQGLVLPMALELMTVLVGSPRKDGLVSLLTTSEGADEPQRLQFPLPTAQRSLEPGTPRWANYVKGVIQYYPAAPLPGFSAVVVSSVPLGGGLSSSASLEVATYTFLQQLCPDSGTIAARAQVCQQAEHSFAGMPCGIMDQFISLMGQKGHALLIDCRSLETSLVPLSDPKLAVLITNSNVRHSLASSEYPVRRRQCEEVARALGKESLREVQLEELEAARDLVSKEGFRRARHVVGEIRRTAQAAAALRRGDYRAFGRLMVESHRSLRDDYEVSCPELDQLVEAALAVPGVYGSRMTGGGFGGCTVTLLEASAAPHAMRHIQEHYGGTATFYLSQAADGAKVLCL
Outline: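 5 nM GALK / 100 uM galactose / 35 uM ATP, 20 mM HEPES pH8.0, 5 mM MgCl2, 60 mM NaCl, 1 mM DTT, 0.01% BSA (final). RT 1 h; Kinase-Glo Plus luminescence.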

O=C(O)C1=CCCN(CCON=C(c2ccccc2)c2ccccc2)C1
4.51%: viability change [1]
inactive: Potency [1] | outcome [2] | Potency [3] | Potency [4] | Potency [5] | Potency [6] | Potency [7]

Oc1ccc(/C=C/c2ccc(/C=C/c3ccc(O)cc3)c(Br)c2)cc1
inactive: Potency [1] | outcome [2] | Potency [3] | Potency [4] | Potency [5] | Potency [6]
2.12%: viability change [1]

COC(=O)C1=C(C)NC(C)=C([N+](=O)[O-])C1c1ccccc1C(F)(F)F (configuration not stated)
inactive: Potency [1] | outcome [2] | Potency [8] | Potency [3] | Potency [5] | Potency [9] | Potency [7]
-10.2%: viability change [1]

O=C(O)C1=CCNCC1
inactive: Potency [1] | outcome [2] | Potency [8] | Potency [3] | Potency [4] | Potency [5] | Potency [6] | Potency [7]
7.14%: viability change [1]

Cc1nc2c(OCc3ccccc3)cccn2c1CC#N
-7.51%: viability change [1]
inactive: Potency [1] | outcome [2] | Potency [8] | Potency [3] | Potency [4] | Potency [5] | Potency [6] | Potency [9] | Potency [7]

COc1cccc(OC)c1OCCNCC1CSc2ccccc2O1 (configuration not stated)
inactive: Potency [1] | outcome [2] | Potency [3] | Potency [4] | Potency [5]
-8.63%: viability change [1]

Nc1nc2c(nc(Br)n2C2OC3COP(=O)(O)O[C@@H]3C2O)c(=O)[nH]1 (some centres not stated)
2.34%: viability change [1]
inactive: Potency [1] | outcome [2] | Potency [3] | Potency [4] | Potency [5] | Potency [6] | Potency [9] | Potency [7]

CN1CC(O)C(O)C(O)C1CO (configuration not stated)
2.46%: viability change [1]
inactive: Potency [1] | outcome [2] | Potency [3] | Potency [4] | Potency [5] | Potency [6] | Potency [9] | Potency [7]

COc1cc(C(O)CO)ccc1O (configuration not stated)
inactive: Potency [1] | outcome [2] | Potency [8] | Potency [3] | Potency [4] | Potency [5] | Potency [6] | Potency [9] | Potency [7]
3.88%: viability change [1]

O=C(O)[C@H]1NCCC[C@H]1C(=O)O
11%: viability change [1]
inactive: Potency [1] | outcome [2] | Potency [8] | Potency [4] | Potency [5] | Potency [6] | Potency [9] | Potency [7]

C#CCn1c(=O)c2c(ncn2C)n(C)c1=O
inactive: Potency [1] | outcome [2] | Potency [8] | Potency [3] | Potency [4] | Potency [5] | Potency [6] | Potency [7]
4.85%: viability change [1]

C=C1C[C@@]23CC[C@H]4[C@@](C)(CCC[C@@]4(C)C(=O)O)[C@@H]2CC[C@]1(O)C3
inactive: Potency [1] | outcome [2] | Potency [3] | Potency [4] | Potency [5] | Potency [6] | Potency [9] | Potency [7]
-13.4%: viability change [1]

COC1(C2=NCCN2)COc2ccccc2O1 (configuration not stated)
inactive: Potency [1] | outcome [2] | Potency [8] | Potency [3] | Potency [5] | Potency [6] | Potency [9] | Potency [7]
-0.853%: viability change [1]

COC(=O)C(C)(N)Cc1ccc(O)cc1 (configuration not stated)
-3.06%: viability change [1]
inactive: Potency [1] | outcome [2] | Potency [8] | Potency [3] | Potency [4] | Potency [5] | Potency [6] | Potency [9] | Potency [7]

COCc1nc2c([nH]1)c(=O)n(C)c(=O)n2CC(C)C
1.53%: viability change [1]
inactive: Potency [1] | outcome [2] | Potency [8] | Potency [3] | Potency [5] | Potency [6] | Potency [9] | Potency [7]

Oc1cc(O)c2c(c1)O[C@H](c1ccc(O)c(O)c1)[C@@H](O)C2
inactive: Potency [1] | outcome [2] | Potency [8] | Potency [4] | Potency [5] | Potency [6] | Potency [9] | Potency [7]
1.23%: viability change [1]

O[Si](CCCN1CCCCC1)(c1ccc(F)cc1)C1CCCCC1 (configuration not stated)
inactive: Potency [1] | outcome [2] | Potency [3] | Potency [4] | Potency [5] | Potency [6]
-4.41%: viability change [1]

CCc1ccc2c(-c3cccc(Cl)c3)nc(=O)n(CC)c2n1
inactive: Potency [1] | outcome [2] | Potency [3] | Potency [4] | Potency [5] | Potency [6] | Potency [9] | Potency [7]
1.57%: viability change [1]

Nc1ncnc2c1nc(Br)n2C1OC2COP(=O)(O)O[C@@H]2C1O (some centres not stated)
inactive: Potency [1] | outcome [2] | Potency [3] | Potency [4] | Potency [5] | Potency [6] | Potency [9] | Potency [7]
1.09%: viability change [1]

Cn1cc(C(F)(F)F)nc1-c1ccc(OCC(O)CNCCOc2ccc(O)c(C(N)=O)c2)cc1 (configuration not stated)
inactive: Potency [1] | outcome [2] | Potency [8] | Potency [3] | Potency [4] | Potency [5] | Potency [6] | Potency [9] | Potency [7]
6.58%: viability change [1]

CC(C)[C@@H]1CC[C@@H](C)C[C@@H]1P(=O)(c1ccccc1)c1ccccc1
inactive: Potency [1] | outcome [2] | Potency [3] | Potency [5] | Potency [6] | Potency [9] | Potency [7]
-1.08%: viability change [1]

Cn1c(=O)c2[nH]c(-c3ccc(S(=O)(=O)O)cc3)nc2n(C)c1=O
inactive: Potency [1] | Potency [8] | Potency [4] | Potency [5] | Potency [9] | Potency [7]
-2.21%: viability change [1]

CC(=O)NCCc1c[nH]c2ccc(O)cc12
-0.372%: viability change [1]
inactive: Potency [1] | Potency [10] | Potency [8] | Potency [3] | Potency [4] | Potency [5] | Potency [6] | Potency [9] | Potency [7]

CSc1nc(N)c2ncn([C@@H]3O[C@H](COP(=O)(O)OP(=O)(O)O)C(O)[C@H]3O)c2n1 (some centres not stated)
inactive: Potency [1] | outcome [2] | Potency [5] | Potency [6] | Potency [9] | Potency [7]
0.858%: viability change [1]

C[C@]12C=CC(=O)C=C1CC[C@@H]1C2=CC[C@]2(C)[C@@H](C(=O)CN3CCN(c4cc(N5CCCC5)nc(N5CCCC5)n4)CC3)CC[C@@H]12
-17.1%: viability change [1]
inactive: Potency [1] | outcome [2] | Potency [3] | Potency [4] | Potency [5] | Potency [9] | Potency [7]

COc1cc(/C=C(\C#N)C(=O)c2ccc(O)c(O)c2)cc(I)c1O
-22%: viability change [1]
inactive: Potency [1] | Potency [8] | Potency [5] | Potency [7]
active: Potency [4] 2.13 µM | Potency [6] 50.1 µM
